The other results are listed elsewhere or left out. The source made the active and inactive calls.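 The calls were made as follows, unless noted: active = GFP response above 150% of the DMSO level; inconclusive = fewer than 70 events counted for a yeast strain; inactive = the rest.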
Legend:
[1] = hit retest on RPL19A-GFP reporter strain – cell-based, S. cerevisiae, flow cytometry, cherry picks, mother/daughter gates, confirmation (AID 2270;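 active = GFP response below 50% of the DMSO control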); conditions: 3 h, at 10 µM, stronger effect = lower value, 100 = same GFP as DMSO wells
[2] = yeast TOR pathway reporter LAP4-GFP change – cell-based, cherry picks, flow cytometry, mother/daughter gates, confirmation (AID 2271;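 active = GFP response above 150% of the DMSO control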;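 also: ratio of sample to DMSO plate mean so 100% equals DMSO level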); conditions: S. cerevisiae LAP4-GFP strain, 3 h, at 10 µM, stronger effect = higher value, 100 means same as DMSO control
[3] = TOR pathway reporter MEP2-GFP, retest of hits – S. cerevisiae, flow cytometry GFP, cherry picks, confirmation (AID 2272;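 active = GFP response above 150% of the DMSO control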;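 also: ratio of well signal to plate DMSO mean so 100% equals DMSO level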); conditions: S. cerevisiae MEP2-GFP strain, 3 h, at 10 µM, stronger effect = higher value
[4] = yeast AGP1-GFP fluorescence change, single-dose – cell-based, flow cytometry, S. cerevisiae, cherry picks, confirmation (AID 2273);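 also: median GFP channel fluorescence over the whole cell population gate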; conditions: S. cerevisiae AGP1-GFP strain, 3 h, at 10 µM
[5] = TOR pathway CIT2 reporter hit retest – S. cerevisiae, GFP fusion, cherry picks, mother/daughter gates, confirmation (AID 2274); conditions: S. cerevisiae CIT2-GFP strain, flow cytometry, 3 h, at 10 µM, stronger effect = higher value
[6] = green-channel fluorescence artefact in S. cerevisiae – s288c strain, artefact control for yeast TOR pathway GFP screen, dose response (AID 2757;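 active = fluorescence span over the dose series, or activity score, above about 33, limit read from the data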;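 also: thousands of bead-calibrated equivalent soluble fluorophore molecules from median cell fluorescence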); conditions: 520 nm autofluorescence, flow cytometry, 3 h, at 33 µM, stronger effect = higher value, zero means same as solvent-only cells
[7] = measured here: daughter cell gate
[8] = measured here: mother cell gate
[9] = measured here: daughter cell gate response
[10] = measured here: mother cell gate response

SMILES	GFP response vs DMSO [1]	GFP response vs DMSO [1, 7]	GFP response vs DMSO [1, 8]	GFP response relative to DMSO [2]	GFP response relative to DMSO [2, 9]	GFP response relative to DMSO [2, 10]	GFP response vs DMSO [3]	GFP response, % of DMSO [4]	GFP response, % of DMSO [5]	GFP response, % of DMSO [5, 7]	GFP response, % of DMSO [5, 8]	fluorescence change (kMESF span) [6]
COc1ccc(-c2noc(CCC(=O)Nc3cccc(C)c3)n2)cc1	96.6% (inactive)	96.7%	96.2%	109% (inactive)	105%	108%	102% (inactive)	96.9% (inactive)	97.8% (inactive)	98.3%	94.5%	
O=[N+]([O-])c1cc(S(=O)(=O)C(F)(F)F)ccc1Sc1nc2ccccc2s1	95.6% (inactive)	95.1%	93.1%	184% (active)	162%	192%	102% (inactive)	88.1% (inactive)	107% (inactive)	105%	99.7%	
Cc1ccccc1N1C(=O)CC(Sc2nnc(-c3ccccc3)o2)C1=O (stereo not given)	94.6% (inactive)	92.2%	93.2%	102% (inactive)	101%	103%	103% (inactive)	102% (inactive)	97.3% (inactive)	97.4%	96.8%	
O=C(c1ccc2c(c1)OCO2)N1CCN(c2ccccc2)CC1	98.2% (inactive)	97.1%	94%	96.7% (inactive)	104%		98.3% (inactive)	98% (inactive)	99.7% (inactive)			
O=C1C=CC(=O)N1c1cccc(-c2ccccc2)c1	70.2% (inactive)	84.3%	59.1%	220% (active)		191%	109% (inactive)	104% (inactive)	86.1% (inactive)	93.2%	70.8%	
C/C(=N\Nc1ncnc2sc(C)c(C)c12)c1ccccn1	194% (inactive)	112%	175%	434% (active)		395%	967% (active)	107% (inactive)	449% (active)	118%	921%	
O=C1C=CC(=O)N1c1ccc(N2CCCCC2)cc1	75.5% (inactive)	86.8%	63.8%	220% (active)	99.2%	218%	87.8% (inactive)	79.9% (inactive)	104% (inactive)	97.2%	89%	0.41 (inactive)
CCCc1[nH]nc2c1C(c1ccccc1OC)C(C#N)=C(N)O2 (stereo not given)	98% (inactive)	94.4%	94.3%	116% (inactive)		100%	120% (inactive)	102% (inactive)	115% (inactive)	121%	112%	
C[n+]1ccc(/C=C/c2c[nH]c3ccccc23)cc1	107% (inactive)	105%	107%	143% (inactive)	143%	143%	187% (active)	107% (inactive)	145% (inactive)	142%	146%	5.54 (inactive)
